KDM5B inhibitor = KDM5B demethylase inhibition | Q9UGL1 | KDM5B demethylase, FDH-coupled NADH fluorescence (FDH is formaldehyde dehydrogenase) | Potency, µM (top dose mostly 57.7 µM), usual class: inhibitors | 220,000 tested, 2.6% active | AID 1347165; active = well fitted inhibition curve with a large enough effect; note: 0% is about no effect; nearly all actives have a fitted effect of over 70% in size
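KDM5BΔAP (200 nM final) in 50 mM HEPES pH 7.5, 0.01% Tween-20 was preincubated 10 min at RT with compound over a concentration range. Substrate mix (H3K4me3 12.5 µM, α-KG 25 µM, Fe²⁺, ascorbate, NAD⁺, FDH) was added, and NADH fluorescence change over 30 min gave dose-response curves.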
Numbers without * were called inactive. Only a selection was taken, and hits are over-represented in it overall. Potency is the fitted concentration of half-maximal effect.

`Cc1ccc(-c2ccc3nnc(CNC(=O)c4cc(F)ccc4F)n3n2)cc1` gave KDM5B inhibitor 25µM*.
Cc1nn(-c2ccccc2)c(NC(=O)c2ccco2)c(-c2ccccc2)c1=O was read as KDM5B inhibitor inactive.
For CC(C)Sc1ccc2ccccc2n1 the results were KDM5B inhibitor inactive.
Screening CC1CCN(S(=O)(=O)NC(C)Cc2ccco2)CC1 (configuration not stated) returned KDM5B inhibitor inactive.
Screening CC(C)n1nc(OC(C)(C)C(=O)NC2CCOCC2)c2cc(CN3CCOCC3)ccc21 returned KDM5B inhibitor 32µM*.
c1ccc(-c2ccnc3nc(C4CCC4)nn23)cc1 was read as KDM5B inhibitor 28µM*.
`CN(C)C[C@@H]1CN(C)C[C@H]1NC(=O)c1ccc(Br)cc1` gave KDM5B inhibitor inactive.
CN1CCN(C(=O)Nc2cccc(-c3ccccc3)c2)CC1 was read as KDM5B inhibitor inactive.
`COc1ccc(C(=O)N2C[C@@H]3C[C@H](C2)c2ccc(NS(=O)(=O)c4cccc(C(F)(F)F)c4)c(=O)n2C3)cc1` gave KDM5B inhibitor inactive.
For O=C(O)CCC(=O)N[C@H]1CCN2C(=O)c3cc(-c4cccc(C(F)(F)F)c4)ccc3NC(=O)[C@H]12 the results were KDM5B inhibitor inactive.
For O=C(Nc1ccc(F)cc1)c1ccnc2[nH]ccc12 the results were KDM5B inhibitor inactive.
O=C(Cc1ccccc1)NCc1ccnc2[nH]ccc12 was read as KDM5B inhibitor inactive.
For COc1nccnc1NC1CCN(C(=O)c2n[nH]c3c2CCCC3)CC1 the results were KDM5B inhibitor 32µM*.
O=C(O)CNC(=O)CCn1ccc2ccc(F)cc21 was read as KDM5B inhibitor inactive.
Cn1cc(-c2cnc(Nc3cccnc3)c3c2CCO3)cn1 was read as KDM5B inhibitor inactive.
`O=C(Nc1ccc(C(F)(F)Cl)oc1=O)c1ccccc1` gave KDM5B inhibitor inactive.
For CN(Cc1ccccc1)c1ccc2nnc(-c3ccccn3)n2n1 the results were KDM5B inhibitor inactive.
Screening N#CC1=C(n2cccc2)N(c2ccc(Br)cn2)C2=C(C(=O)CCC2)C1c1cccc(C(F)(F)F)c1 (configuration not stated) returned KDM5B inhibitor inactive.
Screening Cc1cc2n(n1)CCCN2C(=O)Nc1ccc(F)c(Cl)c1 returned KDM5B inhibitor inactive.
Cc1cc(C)c(CNC(=O)c2cc(-c3ccccc3)cc3c2OCCN3C)c(=O)[nH]1 was read as KDM5B inhibitor 32µM*.
For CCOc1ccc(NC(=O)c2ccc(NC(=O)c3ccc4ccccc4n3)cc2)cc1 the results were KDM5B inhibitor inactive.
Screening Cc1cc(CN2CCOc3c(O)cc(-c4ccccc4C)cc3C2)on1 returned KDM5B inhibitor inactive.
`COc1cc(F)cc(-c2cccc(CCOc3cnc4c(ccn4CC(=O)O)c3)c2)c1` gave KDM5B inhibitor 32µM*.
Cc1ccc(S(=O)Cc2nc(-c3ccc(C(=O)NCc4cccnc4)cc3)oc2C)cc1 (configuration not stated) was read as KDM5B inhibitor inactive.
`COCc1ccc(C(=O)Nc2ccc(NC(C)=O)cc2C(F)(F)F)cc1` gave KDM5B inhibitor inactive.
`COCCNC(=O)c1cccc(-n2c(C)nc3cccnc32)c1` gave KDM5B inhibitor inactive.
`O=C(Nc1cccc2c1CCCC2)c1ccc2ccccc2c1` gave KDM5B inhibitor inactive.
Screening NC1CCCCN(C(=O)CCc2n[nH]c3c2CCCC3)C1 (configuration not stated) returned KDM5B inhibitor inactive.
Screening Cn1c(C(=O)N2CCN(c3ccccn3)CC2)nc2nc(-c3ccccc3)c(Cl)cc21 returned KDM5B inhibitor 35µM*.
CC(C)(C)CC(=O)N1CCN2C(=O)c3cc(-c4ccccc4)ccc3NC(=O)[C@H]2C1 was read as KDM5B inhibitor 32µM*.
For Cn1cc(-c2cc(=O)c3ccnc(Nc4ccc5[nH]ccc5c4)c3o2)cn1 the results were KDM5B inhibitor inactive.
O=C1Nc2ccc(-c3ccc(F)cc3F)cc2C(=O)N2C[C@H](O)C[C@@H]12 was read as KDM5B inhibitor inactive.
For Cc1ccccc1C(=O)NC1CCC(C(F)(F)F)CC1 (configuration not stated) the results were KDM5B inhibitor inactive.
Cc1nn2c(C(F)F)cc(-c3ccccc3)nc2c1Br was read as KDM5B inhibitor inactive.
`CCOC(=O)c1c(NC(=O)c2ccc(C)o2)sc2c1CCC(C(C)(C)C)C2` (configuration not stated) gave KDM5B inhibitor inactive.
O=C(NCCN1CCCCC1)C1(CCO)CCN(c2ncccn2)C1 (configuration not stated) was read as KDM5B inhibitor 25µM*.
C[S+](=O)([O-])c1ccc(-c2cc3c(cn2)CN(Cc2ccccc2)CCN3)cc1 was read as KDM5B inhibitor 28µM*.
`Cn1ccc2c(C(=O)NCC3CCC(=O)N3)nc(-c3ccccc3)cc21` (configuration not stated) gave KDM5B inhibitor inactive.
`CC(NC(=O)CSc1nnc(-c2ccncc2)n1-c1ccc(F)cc1)c1ccc2c(c1)OCO2` (configuration not stated) gave KDM5B inhibitor inactive.
Screening CCCCCn1cnc2c1c(=O)n(C)c(=O)n2C returned KDM5B inhibitor inactive.

Bioassay records: PubChem BioAssay, National Center for Advancing Translational Sciences (NCATS)
